Source: ChEMBL document CHEMBL1961873, “Compounds: GSK PKIS; Assays: Nanosyn kinase panel” (2012)

Key:
[1] = molecular target: High affinity nerve growth factor receptor (Homo sapiens) (UniProt P04629); details: at 1 µM;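 further: each value is the mean percent inhibition of TRKA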
[2] = molecular target: BDNF/NT-3 growth factors receptor (Homo sapiens) (UniProt Q16620); details: at 0.1 µM
[3] = molecular target: BDNF/NT-3 growth factors receptor (Homo sapiens) (UniProt Q16620); details: at 1 µM
[4] = molecular target: NT-3 growth factor receptor (Homo sapiens) (UniProt Q16288); details: at 0.1 µM
[5] = molecular target: NT-3 growth factor receptor (Homo sapiens) (UniProt Q16288); details: at 1 µM
[6] = molecular target: T1, Tyrosine-protein kinase TXK (Homo sapiens) (UniProt P42681); details: at 0.1 µM
T1 sequence (whole entry): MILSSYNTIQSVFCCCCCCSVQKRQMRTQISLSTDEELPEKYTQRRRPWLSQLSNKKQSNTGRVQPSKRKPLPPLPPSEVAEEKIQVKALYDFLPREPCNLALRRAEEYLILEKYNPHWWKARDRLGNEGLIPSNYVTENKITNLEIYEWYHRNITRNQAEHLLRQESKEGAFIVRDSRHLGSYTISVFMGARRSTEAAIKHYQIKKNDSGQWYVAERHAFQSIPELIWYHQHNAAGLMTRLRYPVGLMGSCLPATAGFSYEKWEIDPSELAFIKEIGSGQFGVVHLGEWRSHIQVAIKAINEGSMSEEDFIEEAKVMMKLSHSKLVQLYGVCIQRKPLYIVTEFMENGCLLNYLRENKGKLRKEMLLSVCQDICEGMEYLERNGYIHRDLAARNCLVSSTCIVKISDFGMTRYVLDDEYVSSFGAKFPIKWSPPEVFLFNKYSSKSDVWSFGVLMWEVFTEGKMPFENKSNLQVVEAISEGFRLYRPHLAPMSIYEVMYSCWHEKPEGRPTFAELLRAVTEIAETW

[7] = molecular target: T1, Tyrosine-protein kinase TXK (Homo sapiens); details: at 1 µM
[8] = molecular target: Non-receptor tyrosine-protein kinase TYK2 (Homo sapiens) (UniProt P29597); details: at 0.1 µM;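 further: each value is a mean of the inhibition readings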
[9] = molecular target: T2, Dual specificity protein kinase TTK (Homo sapiens) (UniProt P33981); details: at 1 µM;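 further: reported figures are mean TTK inhibition at 1 µM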
T2 sequence (whole entry): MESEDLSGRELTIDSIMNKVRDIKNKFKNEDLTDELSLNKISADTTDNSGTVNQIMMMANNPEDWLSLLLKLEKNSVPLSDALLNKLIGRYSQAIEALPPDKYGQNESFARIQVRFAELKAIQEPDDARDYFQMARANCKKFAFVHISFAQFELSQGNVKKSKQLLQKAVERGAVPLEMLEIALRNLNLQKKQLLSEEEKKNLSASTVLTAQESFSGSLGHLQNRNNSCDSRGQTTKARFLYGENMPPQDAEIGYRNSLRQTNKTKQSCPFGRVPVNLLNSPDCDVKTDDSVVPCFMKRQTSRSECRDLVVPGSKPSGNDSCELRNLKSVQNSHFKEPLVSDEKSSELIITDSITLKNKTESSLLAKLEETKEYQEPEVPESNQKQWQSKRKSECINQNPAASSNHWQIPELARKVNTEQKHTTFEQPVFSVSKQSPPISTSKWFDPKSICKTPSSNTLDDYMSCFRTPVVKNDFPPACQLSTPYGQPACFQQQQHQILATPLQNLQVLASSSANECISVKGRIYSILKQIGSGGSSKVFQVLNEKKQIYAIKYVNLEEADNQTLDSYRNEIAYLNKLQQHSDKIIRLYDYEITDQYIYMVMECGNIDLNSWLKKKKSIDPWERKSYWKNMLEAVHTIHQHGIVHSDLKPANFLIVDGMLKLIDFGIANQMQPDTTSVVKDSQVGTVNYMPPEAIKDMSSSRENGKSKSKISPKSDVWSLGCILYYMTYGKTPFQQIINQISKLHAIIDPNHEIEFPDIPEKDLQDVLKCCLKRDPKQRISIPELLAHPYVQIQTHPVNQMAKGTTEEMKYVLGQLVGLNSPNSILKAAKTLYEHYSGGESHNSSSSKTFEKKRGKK

[10] = molecular target: T3, Aurora kinase A (Homo sapiens) (UniProt O14965); details: at 0.1 µM
T3 sequence (whole entry): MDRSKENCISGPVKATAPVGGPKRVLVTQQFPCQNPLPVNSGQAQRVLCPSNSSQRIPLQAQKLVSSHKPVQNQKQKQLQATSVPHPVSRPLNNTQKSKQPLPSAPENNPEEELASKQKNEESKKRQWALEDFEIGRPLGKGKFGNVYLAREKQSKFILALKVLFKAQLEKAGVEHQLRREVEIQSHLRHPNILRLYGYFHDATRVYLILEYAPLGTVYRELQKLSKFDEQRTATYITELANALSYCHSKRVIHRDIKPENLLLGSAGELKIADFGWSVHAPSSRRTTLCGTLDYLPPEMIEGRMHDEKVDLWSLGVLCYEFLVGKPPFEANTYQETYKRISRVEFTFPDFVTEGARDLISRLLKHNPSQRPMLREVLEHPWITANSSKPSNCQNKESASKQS

[11] = molecular target: T3, Aurora kinase A (Homo sapiens); details: at 1 µM
[12] = molecular target: Aurora kinase B (Homo sapiens) (UniProt Q96GD4); details: at 0.1 µM
[13] = molecular target: Aurora kinase B (Homo sapiens) (UniProt Q96GD4); details: at 1 µM
[14] = molecular target: T4, Aurora kinase C (Homo sapiens) (UniProt Q9UQB9); details: at 0.1 µM
T4 sequence (whole entry): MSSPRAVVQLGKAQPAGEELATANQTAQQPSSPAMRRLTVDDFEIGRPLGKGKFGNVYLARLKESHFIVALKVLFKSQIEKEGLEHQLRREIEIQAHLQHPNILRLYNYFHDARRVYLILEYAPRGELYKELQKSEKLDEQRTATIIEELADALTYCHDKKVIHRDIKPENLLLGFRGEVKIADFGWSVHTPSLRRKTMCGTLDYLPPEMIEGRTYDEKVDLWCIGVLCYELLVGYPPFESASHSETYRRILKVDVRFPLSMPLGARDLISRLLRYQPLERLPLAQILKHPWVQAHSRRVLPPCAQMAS

[15] = molecular target: T4, Aurora kinase C (Homo sapiens); details: at 1 µM
[16] = molecular target: Serine/threonine-protein kinase 10 (Homo sapiens) (UniProt O94804); details: at 0.1 µM
[17] = molecular target: Serine/threonine-protein kinase 10 (Homo sapiens) (UniProt O94804); details: at 1 µM
[18] = molecular target: T5, Mitogen-activated protein kinase kinase kinase kinase 2 (Homo sapiens) (UniProt Q12851); details: at 0.1 µM
T5 sequence (whole entry): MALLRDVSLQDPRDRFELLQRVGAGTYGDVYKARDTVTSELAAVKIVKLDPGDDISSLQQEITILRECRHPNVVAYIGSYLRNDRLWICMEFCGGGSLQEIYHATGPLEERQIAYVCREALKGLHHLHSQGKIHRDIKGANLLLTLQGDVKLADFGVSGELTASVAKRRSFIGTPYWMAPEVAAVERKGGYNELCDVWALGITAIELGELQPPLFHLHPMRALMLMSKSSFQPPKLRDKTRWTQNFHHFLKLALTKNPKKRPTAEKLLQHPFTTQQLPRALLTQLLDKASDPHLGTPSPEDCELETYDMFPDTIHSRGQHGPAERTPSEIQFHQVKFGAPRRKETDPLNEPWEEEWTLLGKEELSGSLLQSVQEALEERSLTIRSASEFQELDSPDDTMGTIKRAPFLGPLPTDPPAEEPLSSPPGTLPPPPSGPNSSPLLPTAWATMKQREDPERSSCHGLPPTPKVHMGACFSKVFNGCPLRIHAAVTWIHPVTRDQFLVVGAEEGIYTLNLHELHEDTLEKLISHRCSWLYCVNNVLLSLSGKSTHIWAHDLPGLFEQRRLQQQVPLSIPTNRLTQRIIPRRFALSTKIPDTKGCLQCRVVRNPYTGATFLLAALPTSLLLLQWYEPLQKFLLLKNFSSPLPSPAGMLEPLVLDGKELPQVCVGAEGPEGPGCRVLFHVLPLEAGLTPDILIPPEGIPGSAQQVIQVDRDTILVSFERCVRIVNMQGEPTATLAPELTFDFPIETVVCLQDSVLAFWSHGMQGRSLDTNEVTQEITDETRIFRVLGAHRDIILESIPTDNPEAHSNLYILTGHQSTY

[19] = molecular target: T5, Mitogen-activated protein kinase kinase kinase kinase 2 (Homo sapiens); details: at 1 µM
[20] = molecular target: Mitogen-activated protein kinase kinase kinase kinase 4 (Homo sapiens) (UniProt O95819); details: at 0.1 µM
Chain of Mitogen-activated protein kinase kinase kinase kinase 4 (Homo sapiens) (O95819 2-1239 limits assumed): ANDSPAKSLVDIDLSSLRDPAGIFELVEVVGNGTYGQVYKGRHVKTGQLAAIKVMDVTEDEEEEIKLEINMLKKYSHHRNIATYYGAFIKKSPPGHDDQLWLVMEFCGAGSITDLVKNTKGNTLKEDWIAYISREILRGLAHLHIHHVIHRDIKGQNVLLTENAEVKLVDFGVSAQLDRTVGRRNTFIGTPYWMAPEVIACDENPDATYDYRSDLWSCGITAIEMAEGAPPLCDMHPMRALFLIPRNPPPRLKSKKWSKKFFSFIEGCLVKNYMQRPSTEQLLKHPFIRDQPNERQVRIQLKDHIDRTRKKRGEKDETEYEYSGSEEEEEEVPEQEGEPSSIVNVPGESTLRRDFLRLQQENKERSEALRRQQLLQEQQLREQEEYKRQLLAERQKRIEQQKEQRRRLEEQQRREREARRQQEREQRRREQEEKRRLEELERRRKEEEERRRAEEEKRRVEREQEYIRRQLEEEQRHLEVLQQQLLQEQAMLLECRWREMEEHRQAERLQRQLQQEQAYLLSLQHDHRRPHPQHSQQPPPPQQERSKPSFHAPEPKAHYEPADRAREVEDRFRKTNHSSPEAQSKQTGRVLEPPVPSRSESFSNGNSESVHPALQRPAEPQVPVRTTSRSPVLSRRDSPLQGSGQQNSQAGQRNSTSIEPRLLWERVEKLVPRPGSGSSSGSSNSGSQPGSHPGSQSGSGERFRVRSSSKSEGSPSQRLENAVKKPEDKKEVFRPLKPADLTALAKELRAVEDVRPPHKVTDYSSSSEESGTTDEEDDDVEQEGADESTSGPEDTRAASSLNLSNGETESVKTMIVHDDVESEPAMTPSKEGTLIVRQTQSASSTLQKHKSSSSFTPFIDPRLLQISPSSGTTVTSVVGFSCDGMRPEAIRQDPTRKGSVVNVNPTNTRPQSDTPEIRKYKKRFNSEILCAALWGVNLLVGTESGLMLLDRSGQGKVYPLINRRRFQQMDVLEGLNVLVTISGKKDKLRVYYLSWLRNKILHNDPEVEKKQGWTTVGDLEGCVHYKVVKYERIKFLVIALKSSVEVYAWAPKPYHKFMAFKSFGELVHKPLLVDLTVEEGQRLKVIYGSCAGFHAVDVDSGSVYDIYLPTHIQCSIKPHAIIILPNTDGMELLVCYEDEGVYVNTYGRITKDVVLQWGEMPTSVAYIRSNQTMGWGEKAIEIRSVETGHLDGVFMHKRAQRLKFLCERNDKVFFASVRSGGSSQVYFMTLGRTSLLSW

Chain of Non-receptor tyrosine-protein kinase TYK2 (Homo sapiens) (P29597 whole entry): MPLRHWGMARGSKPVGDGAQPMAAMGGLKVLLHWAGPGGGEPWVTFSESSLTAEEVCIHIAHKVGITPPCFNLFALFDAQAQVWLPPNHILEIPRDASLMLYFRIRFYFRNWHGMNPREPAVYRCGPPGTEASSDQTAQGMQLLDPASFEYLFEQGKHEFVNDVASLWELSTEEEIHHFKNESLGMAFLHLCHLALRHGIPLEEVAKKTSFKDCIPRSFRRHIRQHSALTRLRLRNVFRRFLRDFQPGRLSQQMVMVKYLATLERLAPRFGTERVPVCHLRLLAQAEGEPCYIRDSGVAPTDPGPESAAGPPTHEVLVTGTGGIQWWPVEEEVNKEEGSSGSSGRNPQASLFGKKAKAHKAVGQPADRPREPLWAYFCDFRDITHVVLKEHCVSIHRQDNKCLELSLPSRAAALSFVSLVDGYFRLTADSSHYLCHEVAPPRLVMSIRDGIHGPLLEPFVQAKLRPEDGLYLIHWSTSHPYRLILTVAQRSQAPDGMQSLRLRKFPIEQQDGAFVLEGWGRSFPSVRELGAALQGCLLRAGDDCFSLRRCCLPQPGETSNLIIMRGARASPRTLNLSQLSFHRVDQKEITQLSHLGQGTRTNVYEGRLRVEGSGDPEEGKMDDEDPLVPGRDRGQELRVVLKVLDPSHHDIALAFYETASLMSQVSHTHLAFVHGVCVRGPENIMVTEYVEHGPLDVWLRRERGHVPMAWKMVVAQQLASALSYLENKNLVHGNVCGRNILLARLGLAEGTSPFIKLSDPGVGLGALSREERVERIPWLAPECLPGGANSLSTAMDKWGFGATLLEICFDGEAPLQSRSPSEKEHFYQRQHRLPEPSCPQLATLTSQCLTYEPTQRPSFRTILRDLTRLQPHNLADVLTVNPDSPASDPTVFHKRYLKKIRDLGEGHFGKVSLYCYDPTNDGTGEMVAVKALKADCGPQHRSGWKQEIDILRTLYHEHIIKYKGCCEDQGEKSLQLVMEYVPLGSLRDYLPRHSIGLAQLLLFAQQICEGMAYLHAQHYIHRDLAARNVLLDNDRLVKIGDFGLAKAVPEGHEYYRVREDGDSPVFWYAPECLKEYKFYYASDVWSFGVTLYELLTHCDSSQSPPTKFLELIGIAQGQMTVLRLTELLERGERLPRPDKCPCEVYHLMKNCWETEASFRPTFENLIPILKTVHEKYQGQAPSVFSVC
Chain of Aurora kinase B (Homo sapiens) (Q96GD4 whole entry): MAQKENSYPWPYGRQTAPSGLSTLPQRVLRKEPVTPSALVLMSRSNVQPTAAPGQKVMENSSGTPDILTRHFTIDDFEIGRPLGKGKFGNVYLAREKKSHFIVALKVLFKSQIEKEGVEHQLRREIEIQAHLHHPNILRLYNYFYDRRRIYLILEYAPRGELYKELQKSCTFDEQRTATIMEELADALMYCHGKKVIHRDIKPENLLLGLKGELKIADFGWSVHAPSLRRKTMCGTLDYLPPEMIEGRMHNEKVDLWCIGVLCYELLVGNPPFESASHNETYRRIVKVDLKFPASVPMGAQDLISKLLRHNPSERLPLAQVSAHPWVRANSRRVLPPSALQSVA
Chain of NT-3 growth factor receptor (Homo sapiens) (Q16288 32-839 limits assumed): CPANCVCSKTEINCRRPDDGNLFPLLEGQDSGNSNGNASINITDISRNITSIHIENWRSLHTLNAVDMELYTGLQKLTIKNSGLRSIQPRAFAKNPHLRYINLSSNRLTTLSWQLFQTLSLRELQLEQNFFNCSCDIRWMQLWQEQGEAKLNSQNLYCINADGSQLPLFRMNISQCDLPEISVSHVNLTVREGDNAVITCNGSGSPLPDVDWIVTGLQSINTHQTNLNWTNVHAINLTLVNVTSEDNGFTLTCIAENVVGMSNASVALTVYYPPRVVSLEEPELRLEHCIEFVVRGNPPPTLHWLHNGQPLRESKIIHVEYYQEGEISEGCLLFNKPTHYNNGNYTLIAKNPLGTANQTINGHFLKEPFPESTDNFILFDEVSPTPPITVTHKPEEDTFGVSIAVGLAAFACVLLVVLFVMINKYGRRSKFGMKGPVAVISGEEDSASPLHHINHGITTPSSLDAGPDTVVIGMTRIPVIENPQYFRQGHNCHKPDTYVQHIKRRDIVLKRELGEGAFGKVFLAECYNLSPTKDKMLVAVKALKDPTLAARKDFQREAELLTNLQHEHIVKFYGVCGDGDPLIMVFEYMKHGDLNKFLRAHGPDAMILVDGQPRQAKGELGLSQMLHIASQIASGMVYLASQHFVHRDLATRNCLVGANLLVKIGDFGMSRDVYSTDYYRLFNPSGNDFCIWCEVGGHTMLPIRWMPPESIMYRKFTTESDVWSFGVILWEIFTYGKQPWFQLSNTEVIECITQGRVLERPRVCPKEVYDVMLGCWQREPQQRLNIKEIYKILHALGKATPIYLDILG
Chain of High affinity nerve growth factor receptor (Homo sapiens) (P04629 33-796 limits assumed): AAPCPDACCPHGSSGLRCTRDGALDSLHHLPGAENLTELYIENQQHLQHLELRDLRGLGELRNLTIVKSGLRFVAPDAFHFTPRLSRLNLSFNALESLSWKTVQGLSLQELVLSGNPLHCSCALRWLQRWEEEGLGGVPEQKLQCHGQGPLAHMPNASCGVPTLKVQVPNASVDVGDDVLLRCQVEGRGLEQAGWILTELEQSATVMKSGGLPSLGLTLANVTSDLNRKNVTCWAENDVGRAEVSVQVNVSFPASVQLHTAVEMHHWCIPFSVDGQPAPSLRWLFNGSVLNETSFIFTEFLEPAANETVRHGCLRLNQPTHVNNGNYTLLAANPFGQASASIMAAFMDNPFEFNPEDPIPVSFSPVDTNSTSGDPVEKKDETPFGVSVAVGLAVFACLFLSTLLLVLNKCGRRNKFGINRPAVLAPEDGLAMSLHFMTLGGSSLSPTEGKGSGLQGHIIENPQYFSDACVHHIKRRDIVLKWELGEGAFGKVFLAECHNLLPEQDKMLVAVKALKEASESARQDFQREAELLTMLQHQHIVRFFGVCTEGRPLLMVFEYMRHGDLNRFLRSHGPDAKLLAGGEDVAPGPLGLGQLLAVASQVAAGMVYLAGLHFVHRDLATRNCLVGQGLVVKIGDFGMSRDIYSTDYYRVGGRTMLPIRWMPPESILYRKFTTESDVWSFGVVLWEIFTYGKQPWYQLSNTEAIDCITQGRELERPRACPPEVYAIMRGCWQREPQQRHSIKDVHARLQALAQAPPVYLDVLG

Work on `Cc1cccc(Nc2ncc(-c3ccccc3)o2)c1` yielded an inhibition [1] of 6.23%, an inhibition [2] of 3.27% and an inhibition [3] of 11.7%. The inhibition [4] was 1.16%, the inhibition [5] was 12.2% and the inhibition [6] was 7.08%. The inhibition [7] was 5.35%, the inhibition [8] was 1.38% and the inhibition [9] was 6.17%. It also gave an inhibition [10] of 2.74%, an inhibition [11] of 7.93% and an inhibition [12] of 3.4%. The inhibition [13] was 7.88%, the inhibition [14] was 0.68% and the inhibition [15] was 11.2%. For the same compound, the inhibition [16] was 3.16%, the inhibition [17] was 7.96% and the inhibition [18] was 1.52%. The inhibition [19] was 4.15% and the inhibition [20] was 2.79%.
`COc1cc2ncn(-c3cc(OCc4ccccc4C(F)(F)F)c(C(=O)N(C)C)s3)c2cc1OC` gave an inhibition [1] of 8.1%, an inhibition [2] of -0.07% and an inhibition [3] of 7.43%. The inhibition [4] was 5.43%, the inhibition [5] was 16.2% and the inhibition [6] was 1.47%. For the same compound, the inhibition [7] was 3.4%, the inhibition [8] was -4.64% and the inhibition [9] was 10.4%. The inhibition [10] was 0.68%, the inhibition [11] was 9.82% and the inhibition [12] was 5.54%. It also gave an inhibition [13] of 31.1%, an inhibition [14] of 3.22% and an inhibition [15] of 46.2%. It also gave an inhibition [16] of 12.9%, an inhibition [17] of 55.8% and an inhibition [18] of 0.57%. The inhibition [19] was 2.23% and the inhibition [20] was 0.42%.
`CN1CCC(n2cnc(-c3ccc(F)cc3)c2-c2ccnc(N)n2)CC1` gave an inhibition [1] of 3.59%, an inhibition [2] of 0.4% and an inhibition [3] of 6.74%. It also gave an inhibition [4] of 3.47%, an inhibition [5] of 8.74% and an inhibition [6] of 2.63%. The inhibition [7] was 6.31%, the inhibition [8] was -2.21% and the inhibition [9] was -7.5%. It also gave an inhibition [10] of 4.64%, an inhibition [11] of 7.96% and an inhibition [12] of 1.08%. For the same compound, the inhibition [13] was 7.37%, the inhibition [14] was 1.63% and the inhibition [15] was 1.25%. For the same compound, the inhibition [16] was 3.39%, the inhibition [17] was 5.28% and the inhibition [18] was 0.79%. For the same compound, the inhibition [19] was 5.37% and the inhibition [20] was 2.95%.
`COc1ccc(-c2nn3ncccc3c2-c2ccnc(Nc3ccc4c(c3)OCCO4)n2)cc1` showed an inhibition [1] of 20.2%, an inhibition [2] of 1.61% and an inhibition [3] of 18.7%. The inhibition [4] was -1.55%, the inhibition [5] was 6.72% and the inhibition [6] was -0.79%. For the same compound, the inhibition [7] was 3.19%, the inhibition [8] was -1.16% and the inhibition [9] was 11.6%. For the same compound, the inhibition [10] was 18.5%, the inhibition [11] was 63.2% and the inhibition [12] was 3.61%. It also gave an inhibition [13] of 17.4%, an inhibition [14] of 6.73% and an inhibition [15] of 46.8%. It also gave an inhibition [16] of 11.2%, an inhibition [17] of 55.1% and an inhibition [18] of 0.69%. The inhibition [19] was 4.16% and the inhibition [20] was 0.61%.
`CNC(=O)c1cccc(C#Cc2cncnc2Nc2ccc(OCc3cccc(F)c3)c(Cl)c2)c1` showed an inhibition [1] of 0.53%, an inhibition [2] of 2.25% and an inhibition [3] of 1.08%. The inhibition [4] was 0.94%, the inhibition [5] was 2.86% and the inhibition [6] was 1.86%. For the same compound, the inhibition [7] was 3.33%, the inhibition [8] was -0.77% and the inhibition [9] was 9.1%. The inhibition [10] was 2.9%, the inhibition [11] was 11.8% and the inhibition [12] was -0.67%. It also gave an inhibition [13] of 4.77%, an inhibition [14] of 1.94% and an inhibition [15] of -5.97%. The inhibition [16] was 0%, the inhibition [17] was 4.51% and the inhibition [18] was -1.31%. It also gave an inhibition [19] of 0.34% and an inhibition [20] of -0.86%.
For `N#Cc1c(NC(=O)CN2CCOCC2)sc2c1CCCC2`, the inhibition [1] was 0.84%, the inhibition [2] was 2.29% and the inhibition [3] was 4.03%. For the same compound, the inhibition [4] was 2.17%, the inhibition [5] was 2.8% and the inhibition [6] was 2.2%. The inhibition [7] was 3.56%, the inhibition [8] was -1.25% and the inhibition [9] was 12.8%. For the same compound, the inhibition [10] was 2.73%, the inhibition [11] was 8.53% and the inhibition [12] was 4.66%. The inhibition [13] was 10.7%, the inhibition [14] was 2.31% and the inhibition [15] was -1.84%. It also gave an inhibition [16] of 5.94%, an inhibition [17] of 6.99% and an inhibition [18] of 1.71%. The inhibition [19] was 2.67% and the inhibition [20] was 10.5%.
